In PubChem BioAssay (Tox21):
Inconclusive results are not listed. Activity calls are given as the source filed them. Unless noted, calls follow the shape of the dose curve; as a rule, active = well fitted curve in the direction sought with a large enough effect in the repeat runs; inconclusive = weak or mixed curves; inactive = no such curve, though single readings can be large; an effect the other way counts as inactive or inconclusive.

Assays:
[1] = qHTS assay to identify small molecule antagonists of the thyroid receptor (TR) signaling pathway - cell viability counter screen (AID 743064); also: nearly all actives have a fitted effect of over 50% in size
How it was run: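 Compounds were tested on GH3.TRE-Luc cells in the presence of T3 at 1 nM final. Following 23.5 h at 37 °C, cell viability was quantified by CellTiter-Fluor.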

[2] = tested on: thyroid hormone receptor (rat, GH3 cells); experiment: qHTS assay to identify small molecule agonists of the thyroid receptor (TR) signaling pathway (AID 743066; calls by dose curve)
[3] = qHTS assay to identify small molecule antagonists of the estrogen receptor alpha (ER-alpha) signaling pathway - cell viability counter screen (AID 743074; calls by dose curve;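 also: HEK293 cells carrying ER-alpha-UAS-bla reporter stimulated with 17beta-estradiol; nearly all actives have a fitted effect of over 45% in size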)
[4] = qHTS assay to identify small molecule antagonists of the estrogen receptor alpha (ER-alpha) signaling pathway using the BG1 cell line - cell viability counter screen (AID 743081);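 also: compound given together with 17beta-estradiol as the ER stimulus; nearly all actives have a fitted effect of over 45% in size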
Aromatase (Homo sapiens) = Aromatase (Homo sapiens) (UniProt P11511); experiment: qHTS assay to identify aromatase inhibitors (AID 743083); also: nearly all actives have a fitted effect of over 55% in size
[5] = qHTS assay to identify aromatase inhibitors - cell viability counter screen (AID 743084);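 also: cells stimulated with testosterone during compound exposure; nearly all actives have a fitted effect of over 55% in size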
[6] = molecular target: Aryl hydrocarbon receptor (Homo sapiens) (UniProt P35869); experiment: qHTS assay to identify small molecule that activate the aryl hydrocarbon receptor (AhR) signaling pathway (AID 743085);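 also: HG2L7.5c1 human HepG2 liver cells with stably integrated DRE-driven firefly reporter; nearly all actives have a fitted effect of over 15% in size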
How it was run: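 24 h compound exposure, 37C, HepG2-derived HG2L7.5c1 cells with DRE-responsive luciferase. Readouts: fluorescence viability, then luminescence at room temperature after 30 min.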

[7] = qHTS assay to identify small molecule that activate the aryl hydrocarbon receptor (AhR) signaling pathway - cell viability counter screen (AID 743086);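 also: HepG2 liver cells carrying the AhR DRE luciferase reporter; nearly all actives have a fitted effect of over 45% in size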
How it was run: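 HepG2-AhR-luc (HG2L7.5c1) cells, 4000/well, were preincubated 5 h at 37C, exposed to compound in qHTS format for 24 hr at 37C, then given CellTiter-Fluor for 30 min; viability was read as fluorescence in the reporter wells.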

[8] = qHTS assay to identify small molecule antagonists of the peroxisome proliferator-activated receptor gamma (PPARg) signaling pathway - cell viability counter screen (AID 743194); details: Potency: co-treated with 50 nM rosiglitazone; also: nearly all actives have a fitted effect of over 55% in size
How it was run: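 PPARg-UAS-bla HEK293H cells were plated, rested 5 h at 37 C, then treated with compounds plus rosiglitazone (50 nM final) for 17 h at 37 C; viability was then read by CellTiter-Glo luminescence after 30 min at room temperature.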

[9] = qHTS assay for small molecule agonists of the antioxidant response element (ARE) signaling pathway (AID 743202; active = well fitted activation curve with a large enough effect in the signal ratio in the repeat runs, not every such curve was filed as active; the % refers to the signal ratio; also: potency is read from the fitted curve at half-maximal effect)
How it was run: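 Following a 16 h, 37 C exposure of reporter HepG2 cells (ARE-driven beta-lactamase, 2,000 cells/well) to compounds, FRET substrate was applied for 2 h at room temperature and fluorescence intensity recorded.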

[10] = qHTS assay for small molecule agonists of the antioxidant response element (ARE) signaling pathway - cell viability counter screen (AID 743203; calls by dose curve; also: nearly all actives have a fitted effect of over 55% in size)
How it was run: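 Viability counter screen: CellTiter-Glo luminescence, read after 30 min at room temperature, in ARE-bla HepG2 wells. Compound exposure lasted 16 h at 37C/5% CO2, following a 5 h pre-incubation of the cells after plating.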

[11] = qHTS assay for small molecule activators of the heat shock response signaling pathway (AID 743210; active = well fitted activation curve with a large enough effect in the signal ratio in the repeat runs, with a control signal flat, not every such curve was filed as active; the % refers to the signal ratio)
How it was run: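 Heat shock element–beta-lactamase HeLa reporter cells; qHTS with compounds for 5 h at 37 C; detection by FRET substrate fluorescence after 2.5 h at RT.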

[12] = molecular target: Peroxisome proliferator-activated receptor gamma (Homo sapiens) (UniProt P37231); experiment: qHTS assay to identify small molecule agonists of the peroxisome proliferator-activated receptor gamma (PPARg) signaling pathway (AID 743094; active = well fitted activation curve with a large enough effect in the signal ratio in the repeat runs, not every such curve was filed as active; the % refers to the signal ratio)
How it was run: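 Agonist activity was taken from a beta-lactamase reporter (FRET substrate, 1 h at room temperature) in HEK293H cells carrying a PPARg UAS-bla construct. Compounds in DMSO were incubated 17 h at 37C after a 5 h cell pre-incubation.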

[13] = molecular target: Peroxisome proliferator-activated receptor gamma (Homo sapiens) (UniProt P37231); experiment: qHTS assay to identify small molecule antagonists of the peroxisome proliferator-activated receptor gamma (PPARg) signaling pathway (AID 743191; calls by dose curve; also: nearly all actives have a fitted effect of over 30% in size; also: potency is read from the fitted curve at half-maximal effect)
How it was run: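 GeneBLAzer PPARg UAS-bla HEK293H cells carrying a UAS-driven beta-lactamase reporter were plated at 3000 cells/well, preincubated 5 h at 37C, then given compound for 17 h at 37C; LiveBLAzer B/G FRET substrate was read after 1 h at room temperature.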

[14] = qHTS assay for small molecule activators of the heat shock response signaling pathway - cell viability counter screen (AID 743209); also: nearly all actives have a fitted effect of over 50% in size
How it was run: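 Cytotoxicity counter screen run in the same wells as the heat-shock bla reporter assay: HeLa HSE-bla cells, 5 h compound exposure at 37 C, viability read by CellTiter-Glo luminescence.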

[15] = qHTS assay to identify small molecule antagonists of the thyroid receptor (TR) signaling pathway (AID 743065); also: nearly all actives have a fitted effect of over 55% in size
How it was run: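 GH3.TRE-Luc rat pituitary cells carrying two TR response elements driving luciferase were plated for 4 h, given compound plus 1 nM T3 (final), and incubated 23.5 h at 37 C. ONE-Glo luminescence measured reporter inhibition; CellTiter-Fluor fluorescence tracked cytotoxicity.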

[16] = molecular target: Estrogen receptor (Homo sapiens) (UniProt P03372); experiment: qHTS assay to identify small molecule antagonists of the estrogen receptor alpha (ER-alpha) signaling pathway (AID 743069; active = well fitted curve in the direction sought with a large enough effect in the signal ratio in the repeat runs, not every such curve was filed as active; the % refers to the signal ratio)
How it was run: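 A 17beta-estradiol challenge was applied right after compound transfer to ER-alpha-UAS-bla HEK293 cells previously kept in charcoal-stripped serum. Plates stood 18 hr at 37C and 5% CO2; fluorescence was read following 2 hr FRET substrate loading at room temperature.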

[17] = molecular target: Estrogen receptor (Homo sapiens) (UniProt P03372); experiment: qHTS assay to identify small molecule agonists of the estrogen receptor alpha (ER-alpha) signaling pathway (AID 743075; calls by dose curve;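 also: HEK293 GripTite cells with ER-alpha and UAS-driven beta-lactamase reporter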)
[18] = molecular target: Estrogen receptor (Homo sapiens) (UniProt P03372); experiment: qHTS assay to identify small molecule agonists of the estrogen receptor alpha (ER-alpha) signaling pathway using the BG1 cell line (AID 743079); details: BG1Luc4E2 cells, ERE-luciferase agonist, 22 h; also: nearly all actives have a fitted effect of over 20% in size
[19] = qHTS assay to identify small molecule antagonists of the estrogen receptor alpha (ER-alpha) signaling pathway using the BG1 cell line (AID 743080; calls by dose curve;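 also: BG1 cells stimulated with 17beta-estradiol alongside compound; nearly all actives have a fitted effect of over 25% in size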)
How it was run: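 Endogenous full-length ER-alpha in BG1-Luc-4E2 cells drives a stably integrated 4×ERE luciferase gene; compounds were tested against 17beta-estradiol over 21.5 h, with luminescence and multiplexed viability fluorescence recorded.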
% is scaled to controls: 0 for no effect and ±100 for the full control effect.

Chain of Estrogen receptor (Homo sapiens) (P03372 whole entry, looked up): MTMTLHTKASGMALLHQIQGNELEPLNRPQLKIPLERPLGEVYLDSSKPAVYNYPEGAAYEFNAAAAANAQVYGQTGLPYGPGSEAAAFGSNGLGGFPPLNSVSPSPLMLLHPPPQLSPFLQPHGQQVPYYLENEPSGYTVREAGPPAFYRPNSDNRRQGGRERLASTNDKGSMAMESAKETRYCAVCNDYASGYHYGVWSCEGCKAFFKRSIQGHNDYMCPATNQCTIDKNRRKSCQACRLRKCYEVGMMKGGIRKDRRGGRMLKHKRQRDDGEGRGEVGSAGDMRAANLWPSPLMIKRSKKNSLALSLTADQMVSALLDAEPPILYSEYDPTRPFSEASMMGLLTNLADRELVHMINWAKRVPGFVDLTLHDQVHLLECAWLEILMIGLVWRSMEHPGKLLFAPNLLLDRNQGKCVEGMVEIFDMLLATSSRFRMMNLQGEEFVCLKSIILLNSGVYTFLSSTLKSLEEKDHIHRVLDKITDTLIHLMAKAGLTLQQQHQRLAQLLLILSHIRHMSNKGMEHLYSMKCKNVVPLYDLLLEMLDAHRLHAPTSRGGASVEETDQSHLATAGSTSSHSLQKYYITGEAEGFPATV
Chain of Aryl hydrocarbon receptor (Homo sapiens) (P35869 whole entry, looked up): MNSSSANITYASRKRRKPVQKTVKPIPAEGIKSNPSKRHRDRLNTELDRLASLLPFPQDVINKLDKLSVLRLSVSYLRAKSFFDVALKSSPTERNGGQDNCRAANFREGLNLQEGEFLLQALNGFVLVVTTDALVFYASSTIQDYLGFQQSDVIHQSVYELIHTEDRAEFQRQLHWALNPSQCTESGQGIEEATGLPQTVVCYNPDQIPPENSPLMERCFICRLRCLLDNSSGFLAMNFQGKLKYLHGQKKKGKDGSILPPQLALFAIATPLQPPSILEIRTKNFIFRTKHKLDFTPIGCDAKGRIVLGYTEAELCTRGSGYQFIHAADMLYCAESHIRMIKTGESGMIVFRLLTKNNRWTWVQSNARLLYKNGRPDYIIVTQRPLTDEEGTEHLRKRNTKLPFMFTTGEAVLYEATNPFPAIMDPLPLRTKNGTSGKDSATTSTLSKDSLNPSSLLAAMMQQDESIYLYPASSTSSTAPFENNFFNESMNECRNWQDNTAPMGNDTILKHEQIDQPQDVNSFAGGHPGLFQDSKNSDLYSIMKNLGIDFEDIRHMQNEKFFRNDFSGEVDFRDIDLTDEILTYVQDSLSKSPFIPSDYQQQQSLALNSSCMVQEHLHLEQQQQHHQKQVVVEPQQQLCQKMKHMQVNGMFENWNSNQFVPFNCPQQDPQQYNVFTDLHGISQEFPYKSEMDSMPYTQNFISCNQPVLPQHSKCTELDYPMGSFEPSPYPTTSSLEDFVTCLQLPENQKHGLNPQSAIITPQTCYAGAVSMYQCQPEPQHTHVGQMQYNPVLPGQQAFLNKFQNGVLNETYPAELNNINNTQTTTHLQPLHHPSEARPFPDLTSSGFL
Chain of Aromatase (Homo sapiens) (P11511 whole entry, looked up): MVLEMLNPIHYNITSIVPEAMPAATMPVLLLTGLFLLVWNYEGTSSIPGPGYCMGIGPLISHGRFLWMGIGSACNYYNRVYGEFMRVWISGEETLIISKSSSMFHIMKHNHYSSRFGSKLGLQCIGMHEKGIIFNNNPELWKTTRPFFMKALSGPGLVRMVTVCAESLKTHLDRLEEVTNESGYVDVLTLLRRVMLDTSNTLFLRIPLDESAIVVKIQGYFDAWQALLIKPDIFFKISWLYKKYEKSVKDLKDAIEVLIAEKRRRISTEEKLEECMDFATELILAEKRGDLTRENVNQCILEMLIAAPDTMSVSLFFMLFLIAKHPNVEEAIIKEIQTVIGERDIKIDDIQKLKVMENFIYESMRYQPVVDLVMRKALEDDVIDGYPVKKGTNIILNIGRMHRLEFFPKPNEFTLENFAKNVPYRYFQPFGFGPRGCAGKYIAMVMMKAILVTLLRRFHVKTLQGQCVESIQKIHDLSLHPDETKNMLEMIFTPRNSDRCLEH
Chain of Peroxisome proliferator-activated receptor gamma (Homo sapiens) (P37231 whole entry, looked up): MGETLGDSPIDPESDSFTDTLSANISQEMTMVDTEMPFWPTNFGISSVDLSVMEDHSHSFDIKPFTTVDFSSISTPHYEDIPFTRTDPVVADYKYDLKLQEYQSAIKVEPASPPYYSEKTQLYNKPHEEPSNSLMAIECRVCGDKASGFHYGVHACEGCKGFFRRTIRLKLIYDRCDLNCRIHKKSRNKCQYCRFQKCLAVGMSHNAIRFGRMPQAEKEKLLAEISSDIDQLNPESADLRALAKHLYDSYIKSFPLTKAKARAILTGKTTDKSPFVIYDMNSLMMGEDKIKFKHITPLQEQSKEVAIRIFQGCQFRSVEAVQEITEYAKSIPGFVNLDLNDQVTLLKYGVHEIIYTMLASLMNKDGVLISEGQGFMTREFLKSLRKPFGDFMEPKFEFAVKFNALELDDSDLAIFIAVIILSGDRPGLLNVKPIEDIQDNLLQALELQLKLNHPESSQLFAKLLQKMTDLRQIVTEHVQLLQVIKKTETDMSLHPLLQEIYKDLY

CNC(=O)Oc1cccc(C(C)C)c1
inactive: Potency [1] | Potency [2] | outcome [3] | Potency [4] | Potency (Aromatase (Homo sapiens)) | Potency [5] | Potency [6] | outcome [7] | Potency [8] | Potency [9] | Potency [10] | outcome [11]

CCOP(=O)(OCC)OP(=O)(OCC)OCC
inactive: Potency [1] | Potency [2] | outcome [3] | Potency [4] | Potency (Aromatase (Homo sapiens)) | Potency [5] | Potency [6] | outcome [7] | outcome [12] | Potency [13] | Potency [8] | Potency [9] | Potency [10] | Potency [14] | outcome [11]

CN1CCN(C(=O)O[C@H]2c3nccnc3C(=O)N2c2ccc(Cl)cn2)CC1
inactive: Potency [1] | Potency [2] | outcome [3] | Potency [4] | Potency (Aromatase (Homo sapiens)) | Potency [5] | Potency [6] | outcome [7] | outcome [12] | Potency [13] | Potency [8] | Potency [9] | Potency [10] | outcome [11]

ClC(Cl)(Cl)C(Cl)(Cl)Cl
inactive: Potency [15] | Potency [2] | Potency [16] | outcome [3] | Potency [17] | activation ([18]; at 95 µM (top of the series)) -4.65% | Potency [19] | Potency [4] | Potency (Aromatase (Homo sapiens)) | Potency [5] | Potency [6] | outcome [7] | Potency [13] | Potency [8] | Potency [9] | Potency [10] | Potency [14] | outcome [11]

CN(N=O)C(N)=O
inactive: Potency [1] | Potency [2] | Potency [4] | Potency (Aromatase (Homo sapiens)) | Potency [5] | Potency [6] | outcome [7] | outcome [12] | Potency [13] | Potency [8] | Potency [9] | Potency [10] | Potency [14]

CCOC(=O)C(c1c(O)c2ccccc2oc1=O)c1c(O)c2ccccc2oc1=O
inactive: Potency [8] | Potency [14]
active: Potency [13] 7.5 µM

C[C@]12CC[C@H]3[C@@H](CCC4=CC(=O)CC[C@@]43C)[C@@H]1CC[C@@H]2C(=O)O
inactive: Potency [8] | Potency [10] | Potency [14]

O=C1OC(CCN2CCCCC2)OC1(c1ccccc1)c1ccccc1 (configuration not stated)
inactive: Potency [8] | Potency [10]
active: Potency [9] 23.7 µM

CC(C(O)c1ccccc1)N(C)C/C=C/c1ccccc1 (configuration not stated)
inactive: Potency [13] | Potency [8] | Potency [10] | Potency [14] | outcome [11]

CC(C(=O)c1ccccc1)N(C)C (configuration not stated)
inactive: Potency [9] | Potency [10] | Potency [14] | outcome [11]

CC(C)(C)NCC(O)c1cc(Cl)c(N)c(Cl)c1 (configuration not stated)
inactive: Potency [15] | Potency [2] | outcome [3] | Potency (Aromatase (Homo sapiens)) | outcome [7] | outcome [12] | Potency [13] | Potency [8] | Potency [9] | Potency [14] | outcome [11]

Fc1cc(Br)ccc1CBr
inactive: Potency [13] | Potency [8] | Potency [9] | Potency [10] | outcome [11]

O=c1oc2ccccc2c(O)c1C1CCCc2ccccc21 (configuration not stated)
inactive: Potency [2] | Potency [16] | outcome [3] | Potency [17] | activation ([18]; at 70.3 µM (top of the series)) -13.4% | Potency [19] | Potency [4] | Potency (Aromatase (Homo sapiens)) | Potency [5] | Potency [6] | outcome [7] | Potency [8] | Potency [10] | Potency [14] | outcome [11]
active: Potency [13] 30.9 µM
